This is a sample that favours compounds with a hit; in the whole collection about 11% have one here.
AmpC inh no detg = AmpC beta-lactamase inhibition without detergent; 330,000 compounds, 0.52% hits; AmpC nitrocefin hydrolysis, absorbance 480 nm, 0.0001% Triton; AID 485341; Potency, µM (series often up to 57.1 µM), inactives show at the highest dose activity change, negative = inhibition, usual class: inhibitors; P00811;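 also: plate controls were no compound for no effect and no enzyme for full effect; nearly all actives have a fitted effect of over 20% in size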
Target sequence (P00811 whole entry, looked up): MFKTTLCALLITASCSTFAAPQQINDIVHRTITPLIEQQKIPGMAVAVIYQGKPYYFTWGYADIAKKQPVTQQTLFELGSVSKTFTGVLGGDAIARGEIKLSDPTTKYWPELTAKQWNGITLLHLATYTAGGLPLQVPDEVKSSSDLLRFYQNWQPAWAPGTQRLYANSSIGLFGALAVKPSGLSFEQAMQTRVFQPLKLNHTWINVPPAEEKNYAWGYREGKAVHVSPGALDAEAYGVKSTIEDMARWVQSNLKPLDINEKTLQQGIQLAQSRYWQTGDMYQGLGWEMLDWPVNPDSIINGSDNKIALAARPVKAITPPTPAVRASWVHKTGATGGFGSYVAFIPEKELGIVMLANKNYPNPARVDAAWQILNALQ
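20 mM phosphate pH 7.0 + 0.01% (detergent screen) or 0.0001% Triton X-100; 5.3 nM AmpC reagent; cpd preinc 15 min RT; nitrocefin (800 uM stock) to start; A480 q20 s × 4 min; Activity was normalised to no-enzyme and no-compound control wells.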
AMA1-RON2 inh = inhibitors of Plasmodium falciparum AMA1-RON2 interaction | AlphaScreen AMA1-biotinylated RON2 peptide binding | Potency, µM (highest dose often 58.2 µM), without a hit: at the top dose activity change, negative = inhibition, hits mostly inhibitors | 360,000 compounds, 0.2% hits | AID 720542;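 also: 0% = vehicle wells and -100% = peptide control; nearly all actives have a fitted effect of over 45% in size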
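AMA1 (3D7) with his tag at 25 nM final met compounds first, then biotinylated RON2 peptide at 25 nM; detection used donor plus acceptor beads, 10 µg/mL apiece, read by AlphaScreen after 30 min at room temperature.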
HCV inh = HCV inhibition. Huh7.5.1 HCVcc-Cre infection, luciferase reporter, 44 h. Potency, µM (doses to about 41.8 µM), inactives show top-dose activity change, negative = inhibition, usual class: inhibitors. 340,000 compounds, 3.4% hits. AID 651820
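Reporter virus HCVcc-Cre (~0.5 moi) infects cells exposed to compound; seeding density 1,000 cells/well with 4 h settling beforehand. Luminescence, 15 sec read, taken 44 h post-infection following a 15 min RT substrate incubation.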
Pf growth 96h = P. falciparum growth inhibition at 96 hour, primary screen for plastid delayed-death inhibitors; Potency, µM (series often up to 28.7 µM), without a hit: top-dose activity change, negative = inhibition, most hits filed as inhibitors; P. falciparum luciferase reporter growth, 96 h; 320,000 compounds, 6.9% hits
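Infected RBCs, 2% Hct / 0.05% parasitemia final; luciferase-reporter P. falciparum; cpd 96 h, 37 C, 5% CO2; luciferase detection reagent; luminescence.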
Pf growth 48h = inhibits P. falciparum growth in the first generation, 48 h; P. falciparum luciferase growth in erythrocytes, 48 h; Potency, µM (highest dose often 28.7 µM), inactives show at the highest dose activity change, negative = inhibition, most hits filed as inhibitors; 310,000 compounds, 5.9% hits
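A one-generation exposure of luciferase-tagged malaria parasites in RPMI 1640/Albumax erythrocyte culture, 37 C and 5% CO2. Inhibition is inferred from decreased luminescence after adding detection reagent.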
AmpC detergent = AmpC beta-lactamase inhibition with detergent present; P00811; AmpC hydrolysis of nitrocefin, absorbance 480 nm, 0.01% Triton; Potency, µM (doses to about 114 µM), without a hit: top-dose activity change, negative = inhibition, most hits filed as inhibitors; 370,000 compounds, 0.041% hits; AID 485294;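 also: 0% = no-compound wells and -100% = no-enzyme wells; nearly all actives have a fitted effect of over 25% in size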
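20 mM phosphate pH 7.0 + 0.01% (detergent screen) or 0.0001% Triton X-100; 5.3 nM AmpC reagent; cpd preinc 15 min RT; nitrocefin (800 uM stock) to start; A480 q20 s × 4 min; Activity was normalised to no-enzyme and no-compound control wells.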
* = called active by the depositor; ? = inconclusive; · = no result shown; [ ] = remark or other dose. Calls follow the shape of the dose curve; as a rule, active = well fitted curve in the direction sought with a large enough effect; inconclusive = small, poorly fitted or top-dose-only effect, or another doubt; inactive = no such curve, though single readings can be large; an effect the other way counts as inactive or inconclusive. Unless noted, % is scaled to controls: 0 for no effect and ±100 for the full control effect; potency is read from the fitted curve at half-maximal effect.

SMILES	AmpC inh no detg	AMA1-RON2 inh	HCV inh	Pf growth 96h	Pf growth 48h	AmpC detergent
Cc1c(-c2nc(N)nc(Nc3ccc(F)cc3)n2)oc2ccccc12	-6%	2%	10µM*	?	?	-4%
CCOc1ccc(NC(=O)Nc2nc(SCC)ns2)cc1	-36%	11%	?	4.1µM*	0%	?
COC(=O)C1=C(c2cccc(OCc3ccccc3)c2)C[C@@H]2CC[C@H]1N2C(=O)NC1CCN(Cc2ccccc2)CC1	197%	-9%	10µM*	?	13µM*	-7%
Cc1ccc(OCCNc2cc(N3CCN(CCO)CC3)ccc2[N+](=O)[O-])cc1C	213%	-28%	10µM*	-20%	?	-14%
Cc1ccc(NS(=O)(=O)c2ccc(OCC(=O)NCC3CCCO3)cc2)cc1 (stereo not drawn)	9%	-3%	-3%	9.3µM*	-1%	10%
COc1cccc(NC(=O)Cn2c(=O)c3cccn3c3ccc(F)cc32)c1	·	·	·	·	·	18%
Cc1nn(Cc2ccccc2)c(Cl)c1C(=O)OCC(=O)Nc1cccc2ccccc12	-26%	-15%	-21%	18%	13%	-13%
COc1ccccc1NC(=O)c1cccc(S(=O)(=O)N2CCCCCC2)c1	·	·	·	·	·	-15%
CCN1CCN(c2ncnc3c2sc(=S)n3-c2ccccc2)CC1	-2%	58%	-1%	?	8%	?
Cn1c(-c2ccc(Cl)cc2)cnc1N	-21%	-7%	?	·	?	?
N#Cc1ccc(/C=C\c2nccc3c2[nH]c2ccccc23)cc1	-47%	35%	?	-26%	3.3µM*	-9%
Cc1cc(C)c(C#N)c(SCC(=O)NC(C)(C)C)n1	0%	7%	-12%	7.4µM*	·	-12%
COc1ccc(-c2csc3ncnc(N4CCN(c5ccccc5)CC4)c23)cc1	-1%	?	?	?	?	-14%
O=C(CCCCn1c(=O)c2ccccc2n(Cc2ccccc2F)c1=O)NCc1ccccc1Cl	·	·	·	·	·	18%
CCOC(=O)c1c(NC(=O)C(NCCN(C)C)c2ccccc2)sc2c1CCCC2 (stereo not drawn)	204%	52%	0.89µM*	?	9.3µM*	-11%
COC(=O)c1[nH]c2ccc(Cl)cc2c1NC(=O)CN1CCc2cc(OC)c(OC)cc2C1	107%	-4%	?	·	?	3%
Cc1nn2c(N3CCN(CCO)CC3)c3c(nc2c1-c1ccccc1)CCCC3	125%	-7%	-19%	?	8.3µM*	1%
COc1cc(NC(=O)c2cc(Cl)ccc2Cl)ccc1-c1cc2ccccc2oc1=O	-26%	-1%	·	12µM*	?	?
CCOC(=O)C1=C(CC)Nc2ccccc2N=C1NC(=O)c1ccc(C)c(S(=O)(=O)N2CCOCC2)c1	29%	1%	8%	10µM*	?	-7%
CC(=O)Nc1ccc(S(=O)(=O)n2nc(-c3ccc(C)cc3)nc2N)cc1	-17%	8%	?	1.7µM*	-14%	-9%
CC(=O)c1cccc(Nc2cc(C)nc3c(C)cccc23)c1	-18%	-14%	-17%	-105%	12µM*	3%
COc1cc(CC(=O)OCC(=O)Nc2sccc2C(N)=O)cc(OC)c1OC	-28%[11.4 µM]	-27%	10µM*	-4%	16%	?
Cc1cc2oc(C(=O)Nc3nc(-c4ccccc4)ns3)c(C)c2cc1Cl	·	·	·	·	·	23%
COc1ccc(C2CC(=O)Oc3c(C(CCN4CCCC(C)C4)c4ccc(N(C)C)cc4)c(OC)cc(OC)c32)cc1 (stereo not drawn)	182%	18µM*	-3%	?	?	-3%
CCCCC(=O)Nc1ccc(C)c(S(=O)(=O)N2CCCCCC2)c1	-24%	8%	?	?	?	?
SMILES	AmpC inh no detg	AMA1-RON2 inh	HCV inh	Pf growth 96h	Pf growth 48h	AmpC detergent
COc1cc2[nH]c(=S)nc(NCc3ccccc3)c2cc1OC	-13%	51%	-21%	0.52µM*	-19%	5%
CN1CCN(CC(O)c2ccccc2)CC1 (stereo not drawn)	-2%	·	·	35%	9%	-9%
Cc1ccc(C)c(NS(=O)(=O)c2ccc(OCC(=O)NCC3CCCO3)cc2)c1 (stereo not drawn)	25%	-2%	-7%	-6%	-12%	-5%
CC1CCN(c2ccc(NC(=S)NC(=O)c3ccc(-c4cccc([N+](=O)[O-])c4)o3)cc2)CC1	-31%	-2%	-1%	·	4.7µM*	-2%
CC(C)(C)c1ccc(Cn2nnc3c(=O)[nH]c(C4CCN(C(=O)c5ccco5)CC4)nc32)cc1	69%	-8%	15%	-2%	6.6µM*	-9%
O=C1Nc2ccc(Br)cc2C1(O)Cc1ccncc1 (stereo not drawn)	-9%	4%	10%	42%	8%	-1%
O=C(CCN1CCc2ccccc2C1)Nc1cccc(F)c1	-15%	-10%	-15%	4.1µM*	2%	?
COCCn1c(C)cc(O)c(C(c2ccccc2Cl)N2CCN(c3ccccc3)CC2)c1=O (stereo not drawn)	·	·	·	·	·	-7%
COc1ccc(C[C@H]2CN3C(=NC[C@H]3C)N2CCNC(=O)c2ccc(C)c(Br)c2)cc1	28%	-3%	?	3.7µM*	-6%	5%
CCOC(=O)C1CCCN(C(=O)c2cn(C)c3ccc(S(=O)(=O)N(C)C)cc3c2=O)C1 (stereo not drawn)	0%	1%	15%	0.93µM*	·	?
CCCc1cnc(NCCNCC(O)COc2ccc(Cl)c(Cl)c2)nc1 (stereo not drawn)	123%	-6%	?	12µM*	?	10%

Screening data (PubChem BioAssay)
